p53 reactivation: mutant p53 re-activation in reporter cells; H1299 p53-A138V BP100-luciferase reporter, luminescence, 24 h; Potency, µM (highest dose often 92.2 µM), usual class: activators; 0.063% of 320,000 active; also: nearly all actives have a fitted effect of over 45% in size
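H1299 (p53-null), stable ts p53-A138V + BP100-Luc; 1000 cells/well, Opti-MEM/10% FBS; cpd 4 pt, 1:5; 24 h, 37 deg C, 5% CO2; detection reagent 10 min RT; luminescence.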
Six1-Eya2 blk: inhibitors of human Six1/Eya2 interaction; Q15475+O00167; AlphaScreen GST-Six1/His-Eya2 binding, biochemical; active compounds read low; activity change, % (no concentration beside the values); 0.56% of 360,000 active; AID 651725; in the data active = activity change below about -65%; inconclusive = mostly about -30% to -63%
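Six1/Eya2 binding was read as AlphaScreen signal after compounds were pinned into GST-Six1 plus His-tagged Eya2 (5X stock 250/500 nM) in pH 8.0 Tris/NaCl/TCEP buffer, beads added, then incubated 1 h, 37 C, dark.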
VP16 counter: inhibits Gal4-VP16 luciferase reporter, ROR gamma counter-screen; 3.5% of 310,000 active; Potency, µM (highest dose often 53.6 µM), usual class: inhibitors; Drosophila S2 Gal4-VP16 UAS-luciferase, luminescence, 20 h; AID 2546;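 also: Gal4-VP16 expression switched on by copper sulfate through the metallothionein promoter; nearly all actives have a fitted effect of over 50% in size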
CtBP-E1A blk: blocks the CtBP interaction with E1A | 0.49% of 340,000 active | activity change, % (test concentration not listed) | AlphaScreen GST-E1A/His-CtBP binding, 1536-well; active compounds read low | AID 651724; in the data active = activity change below about -65%; inconclusive = mostly about -30% to -63%
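AlphaScreen with 125 nM GST-E1A and 125 nM His-CtBP (5X stocks) in Tris pH 8.0, 300 mM NaCl, BSA, Tween 20, TCEP. Compounds preincubated 2 h at 37 deg C, then glutathione donor/nickel acceptor beads added for 1 h at 37 deg C in dark.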
RORgamma inh: blocks mouse ROR gamma transcriptional activity. P51450. Drosophila S2 Gal4-RORgamma UAS-luciferase reporter, 20 h. Potency, µM (series often up to 53.6 µM), usual class: inhibitors. 5.4% of 310,000 active. AID 2551; also: nearly all actives have a fitted effect of over 60% in size
Target sequence (P51450 whole entry, looked up, the tested form may be a part): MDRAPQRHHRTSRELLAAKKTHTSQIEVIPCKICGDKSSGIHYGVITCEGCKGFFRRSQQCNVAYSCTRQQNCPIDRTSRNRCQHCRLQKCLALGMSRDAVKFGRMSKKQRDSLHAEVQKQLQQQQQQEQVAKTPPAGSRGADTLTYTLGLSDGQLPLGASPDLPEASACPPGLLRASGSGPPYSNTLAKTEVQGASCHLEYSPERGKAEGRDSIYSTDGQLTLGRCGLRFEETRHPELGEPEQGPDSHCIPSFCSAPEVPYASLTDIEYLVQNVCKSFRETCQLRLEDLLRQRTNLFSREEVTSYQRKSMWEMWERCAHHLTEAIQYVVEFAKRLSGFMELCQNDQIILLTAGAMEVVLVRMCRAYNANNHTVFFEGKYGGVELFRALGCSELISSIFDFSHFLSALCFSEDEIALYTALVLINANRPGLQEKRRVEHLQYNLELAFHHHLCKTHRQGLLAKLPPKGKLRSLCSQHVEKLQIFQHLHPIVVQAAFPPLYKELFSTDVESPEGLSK
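Stably transfected Drosophila Schneider cells are the test system, with ROR gamma fused to Gal4 and luciferase under UAS control; luminescence is read after 20 hr of 700 uM copper sulfate induction at ambient temperature.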
Of the large screens only hits and unclear results are named; the others gave an inactive call. Hits are enriched below; roughly 5.4% of the tested compounds scored in any of these assays. Unless noted, calls follow the shape of the dose curve; as a rule, active = well fitted curve in the direction sought with a large enough effect; inconclusive = small, poorly fitted or top-dose-only effect, or another doubt; inactive = no such curve, though single readings can be large; an effect the other way counts as inactive or inconclusive.

Cc1cccnc1N(C(=O)Nc1ccccc1)C1=NCC(C)(C)S1	VP16 counter inconclusive, RORgamma inh 10µM
Cc1cccnc1NC(=O)CNC(=O)c1sc2ccccc2c1Cl	p53 reactivation inconclusive (no result: VP16 counter, RORgamma inh)
COc1ccc2no[n+]([O-])c2c1	VP16 counter 7.1µM, RORgamma inh 6.3µM (no result: Six1-Eya2 blk, CtBP-E1A blk)
O=C(/C=C/c1ccco1)NC(=S)Nc1cccc(-c2nc3ccccc3s2)c1	none (no result: p53 reactivation, VP16 counter, RORgamma inh)
Cc1cc(Sc2ncnc(N)c2[N+](=O)[O-])ncn1	VP16 counter 4.47µM, RORgamma inh 3.55µM
CC(/C=N/NC(=O)CSc1nc(C)cc(C)n1)=C\c1ccccc1	RORgamma inh inconclusive
O=C(COC(=O)c1cc([N+](=O)[O-])ccc1NCCO)Nc1cccnc1Cl	none (no result: VP16 counter, RORgamma inh)
O=C(Cc1ccccc1)Nc1cccc(C(=O)O)c1O	VP16 counter 10µM
CC(C)CC(N)c1csc(Nc2ccc(C(F)(F)F)cn2)n1 (configuration not stated)	CtBP-E1A blk inconclusive (no result: p53 reactivation, VP16 counter, RORgamma inh)
CC(C)C(NS(=O)(=O)c1ccccc1)C(=O)OCc1cc([N+](=O)[O-])cc2c1OCOC2 (configuration not stated)	none
CCCCCCC#CC1C=CC(OC(C)=O)C(COC(C)=O)O1 (configuration not stated)	none (no result: p53 reactivation, Six1-Eya2 blk, CtBP-E1A blk)
Cc1cccc(-n2c(O)c(C=Nc3cc(O)ccc3C)c3ccccc3c2=O)n1	RORgamma inh 11µM
Fc1ccc(NC(=S)N/N=C/c2cccc(Br)c2)c(F)c1	VP16 counter 2.5µM, RORgamma inh 0.71µM
COc1ccc(C(=O)N/C(=C\c2cn(C)c3ccccc23)C(=O)NCCCn2ccnc2)cc1	none
O=C1C(Nc2cccc(O)c2)=C(N2CCCCC2)C(=O)c2ccccc21	Six1-Eya2 blk -70.8, VP16 counter inconclusive
COc1ccc(C(=O)NCc2nnc(SCC(=O)Nc3nc4ccccc4s3)o2)cc1	VP16 counter 11µM, RORgamma inh 11µM
COc1ccc(-c2nsc3c(N4CCN(S(=O)(=O)c5ccccc5F)CC4)ncnc23)cc1	none
Cc1oncc1C(=O)N1CCCC(CO)(Cc2ccc(F)cc2F)C1 (configuration not stated)	p53 reactivation inconclusive, VP16 counter inconclusive
O=C(NC(=S)Nc1cccc(Cl)c1N1CCCCC1)c1ccc2c(c1)OCCO2	p53 reactivation inconclusive, VP16 counter 4.5µM, RORgamma inh 2.5µM
O=C(CC1NCCc2ccccc21)Nc1ccccc1Cl (configuration not stated)	none
CC(=O)NC(=S)Nc1sc2c(c1C(N)=O)CCC(C)C2 (configuration not stated)	none
C/C(=N\Nc1ccc(S(N)(=O)=O)cc1[N+](=O)[O-])c1ccc2c(c1)OCO2	Six1-Eya2 blk inconclusive, VP16 counter 11.2µM, CtBP-E1A blk inconclusive, RORgamma inh inconclusive
Cc1ncoc1C(=O)N1CCCC(C(=O)Nc2cccc(-c3ccc(F)cc3)c2)C1 (configuration not stated)	VP16 counter inconclusive
Cc1ccc2[nH]c3c(N4CCN(Cc5ccc6c(c5)OCO6)CC4)ncnc3c2c1	VP16 counter 10µM, RORgamma inh inconclusive (no result: Six1-Eya2 blk, CtBP-E1A blk)
CCC(NC(=O)c1ccccc1NC(=O)c1ccccc1)C(=O)NNC(=O)c1cccnc1 (configuration not stated)	none (no result: CtBP-E1A blk)
COc1ccc(/C=C2\SC(=S)N(CCC(=O)Nc3cccc(C(=O)O)c3)C2=O)cc1	p53 reactivation inconclusive, RORgamma inh inconclusive (no result: CtBP-E1A blk)
O=C(NCCc1ccccc1)C1CCC(=O)N(Cc2ccc(Cl)cc2)C1 (configuration not stated)	none
Oc1c(-c2cc(-c3ccco3)[nH]n2)ccc2ccccc12	p53 reactivation inconclusive, VP16 counter 14µM, RORgamma inh 6.3µM
COc1ccc(/C(=C\C(=O)O)c2nccc3cc(OC)c(OC)cc23)cc1OC	none (no result: p53 reactivation, Six1-Eya2 blk, CtBP-E1A blk)
CCn1c(-c2nn(-c3ccc(C)cc3)ccc2=O)n[nH]c1=S	none (no result: CtBP-E1A blk)
CCN(CC)C(=S)NC(=O)c1ccc(F)cc1	VP16 counter 2.8µM, RORgamma inh 0.79µM
C=CCNC(=S)N/N=C/c1ccc(C(C)(C)C)cc1	VP16 counter 0.56µM, RORgamma inh 0.28µM
Cc1ccc(-n2c(N)c(C(=O)Nc3ccccc3F)sc2=S)cc1C	CtBP-E1A blk inconclusive
Cc1cc(C)n(-c2nc(SCC(=O)O)c3c4c(sc3n2)COC(C)(C)C4)n1	VP16 counter inconclusive, RORgamma inh 7.1µM
Cc1ccc(C(=O)Nc2ccc3ccccc3c2)cc1	VP16 counter 11µM, RORgamma inh 6.3µM
CCOC(=O)c1cccc(NC(=S)NCc2ccc(C)cc2)c1	VP16 counter inconclusive, RORgamma inh 10µM
CCn1nc(NC(=O)c2ccccn2)c2cc3cccc(C)c3nc21	VP16 counter 4µM, RORgamma inh 3.2µM
COc1cc(C(=O)OCC(=O)Nc2ccc(S(=O)(=O)NC3=NCCCCC3)cc2)cc(OC)c1OC	none (no result: VP16 counter, CtBP-E1A blk, RORgamma inh)
Cc1ccc(N2C(=S)NC3c4cc(Cl)ccc4OC2(C)C3C(=O)N(C)C)cc1 (configuration not stated)	RORgamma inh 11µM
Cc1ccccc1/C=N/n1c(C2CCCCC2)n[nH]c1=S	VP16 counter inconclusive, RORgamma inh 16µM
CC12CC3(C)CC(C)(C1)CC(C(=O)NC(=S)N1CCCC1)(C2)C3	none
CN1CCN(C(c2cccnc2)c2ccc3cccnc3c2O)CC1 (configuration not stated)	Six1-Eya2 blk -90, CtBP-E1A blk -81
COc1ccc(C(=O)NNC(=O)C2CCCO2)cc1 (configuration not stated)	none
CCOn1c(-n2nc(C)cc2C)nc2ccccc2c1=O	none
CC(=O)c1c(N2CCN(c3cccc(Cl)c3)CC2)nc(=S)n(-c2ccccc2)c1C	VP16 counter inconclusive, RORgamma inh 20µM
CC1=NN(C(=O)COc2ccccc2C)C(O)(c2ccc(Cl)cc2)C1 (configuration not stated)	VP16 counter 7.9µM, RORgamma inh 14µM
NS(=O)(=O)c1cc([C@@]2(O)NC(=O)c3ccccc32)ccc1Cl	none (no result: p53 reactivation, Six1-Eya2 blk, CtBP-E1A blk)
Cc1ccccc1NC(=O)c1ccc2c(O)c(S(=O)(=O)c3ccccc3)c(=O)[nH]c2c1	none
CC1(C)CN=C(N(C(=O)Nc2ccccc2)c2ccccc2F)S1	none
COCCNC(=O)CN(C(=O)CCC(=O)Nc1nccs1)c1ccc2c(c1)OCO2	none
O=[N+]([O-])c1ccc(S(=O)(=O)c2ccccc2)nc1	VP16 counter 3.5µM, RORgamma inh inconclusive (no result: CtBP-E1A blk)
Cc1ccc(C2=NN(C3=NN=C(N)Cc4ncnn43)C(O)(C(F)(F)F)C2)cc1 (configuration not stated)	Six1-Eya2 blk inconclusive, VP16 counter inconclusive, RORgamma inh 8.9µM (no result: CtBP-E1A blk)
CN(C(=O)CC1C(=O)NCCN1Cc1cccc(C(F)(F)F)c1)C1CCOCC1 (configuration not stated)	none
O=[N+]([O-])c1ccc(Sc2nnnn2-c2ccccc2)c(Cl)c1	p53 reactivation inconclusive, RORgamma inh inconclusive
Nc1cc(S(=O)(=O)O)cc2ccc(S(=O)(=O)O)cc12	none (no result: p53 reactivation, VP16 counter, RORgamma inh)
CC(=O)N1c2ccc(S(=O)(=O)NCC3CCC(C(=O)Nc4cc(C)ccn4)CC3)cc2CC1C (configuration not stated)	p53 reactivation inconclusive, VP16 counter 7.08µM, RORgamma inh inconclusive
Cc1ccc(-c2cc(C(=O)n3cnc4ccccc43)c3ccccc3n2)cc1C	VP16 counter 13µM, RORgamma inh 10µM
Cc1cccc(C(=O)Nc2nnc(-c3ccncc3)o2)c1	VP16 counter 2.8µM, RORgamma inh 3.2µM
